Laboratory results as given in PubChem BioAssay AID1159580 (chemical genetic matrix, 2015).
The campaign covered roughly 5,500 compounds. About 2,000 (36%) were called active. About 18% were inconclusive and are not listed. Cut-off read from the data, not from the text of the source: active = normalized growth mostly below about 0.91 (no sharp cut-off); inconclusive = no clear call, values can overlap the other calls; inactive = mostly above about 0.92. Some of the results follow.

Experiment: chemical genetic growth profiling, strain panel (AID 1159580);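 note: tested at 20 µM; growth read once vehicle control cultures reached saturation at 30 °C; 1 = growth at the plate median or of vehicle wells; lower values mean less growth of the strain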
Details: growth OD

Measured: normalized growth

O=C(Nc1ccc(C(F)(F)F)cc1)Nc1ccccc1C(=O)O
inactive: S. cerevisiae deletion strains, locus YAL013W, strain DEP1, active compounds read low 0.975 | S. cerevisiae deletion strains, locus YBR229C, strain ROT2, active compounds read low 0.993 | S. cerevisiae deletion strains, locus YCL061C, strain MRC1, active compounds read low 0.967 | S. cerevisiae deletion strains, locus YDL101C, strain DUN1, active compounds read low 0.994 | S. cerevisiae deletion strains, locus YDL134C, strain PPH21, active compounds read low 0.989 | S. cerevisiae deletion strains, locus YDR150W, strain NUM1, active compounds read low 0.972 | S. cerevisiae deletion strains, locus YEL061C, strain CIN8, active compounds read low 1.01 | S. cerevisiae deletion strains, locus YGR078C, strain PAC10, active compounds read low 0.984 | S. cerevisiae deletion strains, locus YGR229C, strain SMI1, active compounds read low 0.975 | S. cerevisiae deletion strains, locus YHR030C, strain SLT2, active compounds read low 0.99 | S. cerevisiae deletion strains, locus YHR087W, strain rtc3, active compounds read low 0.994 | S. cerevisiae deletion strains, locus YJR043C, strain POL32, active compounds read low 0.981 | S. cerevisiae deletion strains, locus YJR075W, strain HOC1, active compounds read low 0.979 | S. cerevisiae deletion strains, locus YKL190W, strain CNB1, active compounds read low 0.989 | S. cerevisiae deletion strains, locus YLR039C, strain RIC1, active compounds read low 1.01 | S. cerevisiae deletion strains, locus YLR058C, strain SHM2 (second series), active compounds read low 0.979 | S. cerevisiae deletion strains, locus YLR085C, strain ARP6, active compounds read low 1 | S. cerevisiae deletion strains, locus YLR262C, strain YPT6, active compounds read low 0.935 | S. cerevisiae deletion strains, locus YML094W, strain GIM5, active compounds read low 1 | S. cerevisiae deletion strains, locus YMR219W, strain ESC1, active compounds read low 0.971 | S. cerevisiae deletion strains, locus YMR263W, strain SAP30, active compounds read low 0.991 | S. cerevisiae deletion strains, locus YNL153C, strain GIM3, active compounds read low 0.977 | S. cerevisiae deletion strains, locus YNL298W, strain CLA4 (second series), active compounds read low 0.96 | S. cerevisiae deletion strains, locus YNL322C, strain KRE1, active compounds read low 0.971 | S. cerevisiae deletion strains, locus YNR030W, strain Alg12, active compounds read low 1 | S. cerevisiae deletion strains, locus YOL006C, strain TOP1, active compounds read low 0.939 | S. cerevisiae deletion strains, locus YPL055C, strain LGE1, active compounds read low 0.996 | S. cerevisiae deletion strains, locus YPL241C, strain CIN2, active compounds read low 0.977 | S. cerevisiae deletion strains, locus YPR135W, strain CTF4, active compounds read low 0.949 | S. cerevisiae strains, strain wild type, active compounds read low 0.968
